± gives the standard deviation of the averaged measurements.
Test system: Caenorhabditis elegans N2 infected with Nematocida parisii ERTm1
Assay: progeny production relative to DMSO uninfected control; higher = more progeny despite microsporidia infection (inhibition of infection with low host toxicity)
Details: infection time 6 days
Outline: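 Progeny production is reported as a percentage of spore-free vehicle wells and averaged across replicates. It was measured after bleach-synchronised wild-type C. elegans L1 larvae (100 per well) spent 6 days shaking at 21°C in K-medium with E. coli OP50, 15,000 N. parisii spores/μL and compound at 100 μM or 40 μM in 1% DMSO. Counting used Rose Bengal staining, flatbed scanning and WorMachine, and each compound and dose was tested three times.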

Structure (SMILES): O=C(NC(=O)N1CCCc2ccccc21)c1cccc(Cl)c1
- progeny production (40 µM): 2.7 ± 0.83%
- progeny production (100 µM): 19.9 ± 14%

Structure (SMILES): COc1cc(C)c2c(Oc3cccc(C(F)(F)F)c3)c(OC)cc(NC(C)CCCN)c2n1 (stereo not given)
- progeny production (40 µM): 4.23 ± 1%

Structure (SMILES): Clc1cc2nc(C3CCNCC3)n(Cc3ccc(CNCCc4c[nH]cn4)cc3)c2cc1Cl
- progeny production (40 µM): 7.61 ± 2.7%
- progeny production (100 µM): 10.3 ± 7.1%

Structure (SMILES): Oc1cccc(C(Nc2nccs2)c2ccc3cccnc3c2O)c1 (stereo not given)
- progeny production (40 µM): 4.05 ± 2%
- progeny production (100 µM): 12.9 ± 2.9%

Structure (SMILES): O=C(NCc1ccccc1Cl)c1cnc2ccccc2n1
- progeny production (40 µM): 6.81 ± 1%
- progeny production (100 µM): 12.1 ± 12%

Structure (SMILES): Oc1cc(-c2cccc3ccccc23)[nH]n1
- progeny production (40 µM): 2.92 ± 0.16%
- progeny production (100 µM): 18.4 ± 18%

Structure (SMILES): Cc1ccc(N2CCC(CCOc3ccc(S(C)(=O)=O)cc3)CC2)nn1
- progeny production (40 µM): 4.13 ± 1%
- progeny production (100 µM): 11.1 ± 10%

Structure (SMILES): C[C@H]1COc2c(N3CCN(C)CC3)c(F)cc3c(=O)c(C(=O)O)cn1c23
- progeny production (40 µM): 5.38 ± 2.2%
- progeny production (100 µM): 12.8 ± 9.1%

Structure (SMILES): COC(=O)Nc1nc2cc([S+]([O-])c3ccccc3)ccc2[nH]1 (stereo not given)
- progeny production (40 µM): 6.27 ± 3.5%
- progeny production (100 µM): 23 ± 20%

Structure (SMILES): C/C(=N\NC(=O)C1CC1c1ccccc1)c1ccc(NC(=O)c2ccco2)cc1 (stereo not given)
- progeny production (40 µM): 2.3 ± 0.95%
- progeny production (100 µM): 6.87 ± 1.1%

Structure (SMILES): CCC(C)(C)c1ccc(CC(C)CN2C[C@@H](C)O[C@@H](C)C2)cc1 (stereo not given in full)
- progeny production (40 µM): 4.64 ± 0.33%
- progeny production (100 µM): 23 ± 23%

Structure (SMILES): CC(C)(C)c1cc(C(=O)/C(C#N)=N/Nc2cccc(Cl)c2)no1
- progeny production (40 µM): 4.44 ± 0.8%
- progeny production (100 µM): 13.4 ± 11%

Structure (SMILES): CC(C)c1cc2c(cc1S(=O)(=O)O)[C@@]1(C)CCC[C@@](C)(C(=O)O)[C@@H]1CC2
- progeny production (40 µM): 8.72 ± 4.5%
- progeny production (100 µM): 4.55 ± 3%

Structure (SMILES): COc1cc(NS(=O)(=O)c2ccc(C)cc2)c2ncccc2c1
- progeny production (40 µM): 5.38 ± 2.2%
- progeny production (100 µM): 10.3 ± 3.9%

Structure (SMILES): COc1ccc2nc(-c3ccccc3)cc(O)c2c1
- progeny production (40 µM): 10.7 ± 7.9%
- progeny production (100 µM): 8.32 ± 3.4%

Structure (SMILES): Cc1cc(-c2ccccc2)c(C(=O)C(=O)Nc2ccc(N3CCN(c4ncc(F)cn4)CC3)cc2)n1C
- progeny production (40 µM): 2.94 ± 0.74%

— the supplement of paper PMC10732440
